Data as given in the supplement of paper PMC7156485.
± gives the standard deviation of the averaged measurements.

Test system: HCC1569
Assay: cell number relative to DMSO (% of DMSO); higher = more cells (less growth inhibition / toxicity)
Conditions: concentration: 10 µM; 24 h
How it was run: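 In 384-well plates holding 800 HCC1569 or TDF cells per well in RPMI with 10% FBS, compounds were tested at 10 µM for 24 h at 37 °C in triplicate. Fixation used 3.7% formaldehyde. Staining used a rabbit anti-H1.0 antibody with an AlexaFluor 647 secondary, plus DAPI. Each value, H1.0 nuclear intensity or cell number, is a median of replicates shown as percent of the plate control, and HCC1569 values were smoothed for positional effects.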
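Note: TDF denotes transformed human dermal fibroblasts of mesenchymal origin.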

Structure (SMILES) | cell number
CC1=CC(=O)c2c(O)cccc2C1=O [Plumbagin] | 39
Cl.OC1CCCCC1N1CCC(c2ccccc2)CC1 (centres undefined) [Vesamicol hydrochloride] | 99
CN1C2CCC1CC(OC(=O)c1cc(Cl)cc(Cl)c1)C2 (centres undefined) [3-Tropanyl-3,5-dichlorobenzoate] | 100
CC(=O)OC1CC2CCC3C(CCC4(C)C3CC([N+]3(C)CCCCC3)C4OC(C)=O)C2(C)CC1[N+]1(C)CCCCC1.[Br-].[Br-] (centres undefined) [Pancuronium bromide] | 103
O=C1C=C2C=CC3CC2(O1)C1CCCCN31 (centres undefined) [Securinine] | 87.8
C=C1C(C)C2C(Cc3ccccc3)NC(=O)C23OC(=O)C=CC(O)CCCC(C)CC=CC3C1O (centres undefined) [Cytochalasin B] | 95.1
CC12CCC(O)CC1CCC1C2CCC2(C)C(C(=O)CO)CCC12 (stereo not drawn) [3-alpha,21-Dihydroxy-5-alpha-pregnan-20-one] | 102
CCN1CC2(C)CCC(O)C34C5CC6C(OC)CC(O)(C(CC23)C14)C5C6O (centres undefined) [Karakoline] | 103.2 ± 0.75
CC(C)c1cc2c(c(O)c1O)C1(C(=O)O)CCCC(C)(C)C1CC2 (centres undefined) [Carnosic acid] | 96.8
Cc1sc2c(c1C)C(c1ccc(Cl)cc1)=N[C@@H](CC(N)=O)c1nnc(C)n1-2 | 79.2
CCN(CCCl)Cc1ccccc1Br.Cl [DSP-4 hydrochloride] | 98.7
CCc1c(C(=O)OC)ncc2[nH]c3cc(OC)c(OC)cc3c12 [Methyl 6,7-dimethoxy-4-ethyl-beta-carboline-3-carboxylate] | 95.8
Cc1cc(C2CCCN2C)on1 (centres undefined) | 102
CC1=CC23C(=O)C(C=C(CO)C(O)C2(O)C1O)C1C(CC3C)C1(C)C (centres undefined) [Ingenol] | 102
C=C(C)C1Cc2c(ccc3c2OC2COc4cc(OC)c(OC)cc4C2C3=O)O1 (centres undefined) [Rotenone] | 59.7 ± 1.6
OC1CN2CCCC(O)C2C1O (centres undefined) [Swainsonine] | 100
CN(C(=O)Cc1ccc(Cl)c(Cl)c1)C(CN1CCCC1)c1cccc(OCC(=O)O)c1.Cl (centres undefined) [ICI 204,448 hydrochloride] | 104
CC(C(O)CCC(C)(C)O)C1CCC2(O)C3=CC(=O)C4CC(O)C(O)CC4(C)C3CCC12C (centres undefined) [Ecdysone] | 103
Cl.NN=C(N)N [Aminoguanidine hydrochloride] | 105
C[N+]1(C)CCN(c2ccccc2)CC1.[I-] [1,1-Dimethyl-4-phenyl-piperazinium iodide] | 99
CC1OC(C[N+](C)(C)C)CC1O.[Cl-] (single isomer, unassigned; (+)) [(+)-Muscarine chloride] | 106
NC(N)=NOCC[C@H](N)C(=O)O.O=S(=O)(O)O [L-Canavanine sulfate] | 101
COC(C)C(O)(C(=O)OCC1=CCN2CCC(O)C12)C(C)C (centres undefined) [Heliotrine] | 99.8
Br.COc1c2c(cc3c1OCO3)CCN(C)C2 [Hydrocotarnine HBr] | 102
